Screening data: PubChem BioAssay, several laboratories
Rows were chosen to be rich in hits. Some 1.2% of all compounds tested hit in one or more screens of this group.
GASC-1 inh: inhibitors of GASC-1 histone demethylase, primary screen, biochemical, fluorescence, DELFIA europium. Lysine-specific demethylase 4C (Homo sapiens), Q9H3R0. GST-JMJD2C(1-420) H3K9me3 demethylation. inhibition, % at 2.35 µM. 0.069% of 330,000 active. AID 2099, 2009;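 active = more than half of a compound's replicate wells show inhibition beyond 50%, single wells judged on their own value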;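 also: signal counts dimethyl H3K9 product captured on neutravidin plate; 0% = median of DMSO wells and 100% = 0.3 times that DMSO median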
Target sequence (Q9H3R0 1-420 limits assumed): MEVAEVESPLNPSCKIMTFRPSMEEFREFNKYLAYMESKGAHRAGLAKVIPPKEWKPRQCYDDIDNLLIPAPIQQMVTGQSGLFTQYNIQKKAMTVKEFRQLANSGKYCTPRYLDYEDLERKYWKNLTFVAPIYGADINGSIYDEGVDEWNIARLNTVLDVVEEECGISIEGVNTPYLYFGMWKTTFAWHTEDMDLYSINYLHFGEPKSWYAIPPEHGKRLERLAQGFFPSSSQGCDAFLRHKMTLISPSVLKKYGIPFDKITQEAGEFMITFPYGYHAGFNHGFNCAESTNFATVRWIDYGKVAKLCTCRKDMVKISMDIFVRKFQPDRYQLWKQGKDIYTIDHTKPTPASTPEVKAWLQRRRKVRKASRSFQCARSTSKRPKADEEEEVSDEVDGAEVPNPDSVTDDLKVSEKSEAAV
VLA-4 inh: inhibition in human VLA-4 binding assay, primary screen, VLA-4 allosteric modulator project, MLPCN library, flow cytometry, VLA-4 expressing cells | Integrin alpha-4 (Homo sapiens), P13612 | ligand binding flow cytometry | inhibition, % (about 7 µM as worked out from the volumes in the protocol) | 0.2% of 330,000 active; in the data active = inhibition above about 50%
GPR7 antagonist: GPR7 receptor antagonists, primary screen, cell-based, fluorescence, single concentration; Neuropeptides B/W receptor type 1 (Homo sapiens), P48145; GPR7-expressing cells, fluorescence antagonist assay; inhibition, % at 4.4 µM; 1.1% of 290,000 active; AID 1861, 2009; in the data active = inhibition above about 16%, passing the limit was not always enough;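 also: cells stimulated with the agonist NPW; 0% = agonist with vehicle and 100% = vehicle without agonist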
p-CIP stab down: p/CIP-EGFP fusion destabilizers, primary screen, fluorescence, F442A cells | 0.01% of 290,000 active | decrease of EGFP signal, % at 10 µM | Q05BA5 | AID 1984, 2009 | 16 h;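 active = EGFP signal decrease of at least 30% at 10 µM or well 3 SD below plate mean, unless failing retest; inactive = the rest, including hits failing retest or dose response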
Active calls of the source: *; x = no result given.

SMILES	GASC-1 inh	VLA-4 inh	GPR7 antagonist	p-CIP stab down
CC(=O)Nc1ccc(S(=O)(=O)N2CCN(CC(=O)N3CCOCC3)CC2)cc1	13	6	20*	6
COc1ccc(NS(=O)(=O)c2ccc(NC(=O)c3ccc(CN4CCOCC4)cc3)cc2)cc1	1	7	24*	-14
C=CCn1c(O)c(N=Nc2ccccc2C)c2ccccc21	97*	-13	4	-8
CCCn1c(SCC(=O)N2N=C3/C(=C/c4ccc(OC)cc4)CCCC3C2c2ccc(OC)cc2)n[nH]c1=O (stereo not drawn)	-4	33	20*	3
C=CC[C@]12C=C(OC)C(=O)C=C1O[C@@H](c1ccc3c(c1)OCO3)[C@H]2C	-7	-31	x	x
Cc1ccc(C(=O)NC(C)C2CC3CCC2C3)c(C)c1 (stereo not drawn)	-3	10	-16	-7
Cc1ccc(NC(=O)Nc2cccc([N+](=O)[O-])c2)cc1F	0	18	30*	5
CNC(=O)c1nnsc1S(=O)(=O)c1ccc(Cl)cc1	5	x	26*	-8
O=C1C=C(c2ccc(OC(F)(F)F)cc2)C[C@@H](c2ccc(Cl)cc2)C1	-1	0	x	x
CCSc1nnc2n(N)c(=O)c3ccccc3n12	x	x	-23	-13
O=C(O)c1ccccc1OCC1CCCO1 (stereo not drawn)	-10	-1	-2	2
Cc1ccccc1C(=O)Nc1cccc(C(=O)N/N=C/c2cc(Cl)cc([N+](=O)[O-])c2O)c1	27	6	-13	6
O=C(Nc1ccc(F)cc1)OCCOc1ccc(Br)cc1	-7	0	0	-5
COc1ccc(S(=O)(=O)N2CCN(c3nn(C)c(=O)n(C)c3=O)CC2)cc1	-3	-4	x	x
Cc1ccc(Oc2ncccc2N)c2c1CCC2	5	9	19*	1
COc1cc(C)c(CN2CCC(Oc3ccc(C(=O)N4CCCC4)cc3)CC2)cc1C	2	12	-6	-6
CCOc1ccc(-c2c[n+]3c(n2-c2ccccc2)CCCCC3)cc1	10	1	25*	42
CC1CCC(C(C)C)C(OC(=O)Cn2c(-c3ccc(F)cc3)[n+](C)c3ccccc32)C1 (stereo not drawn)	x	8	54*	5
O=C(NCC(c1cccs1)N1CCOCC1)c1cc(-c2ccc(F)cc2)nc2ccccc12 (stereo not drawn)	-2	-16	20*	-2
CN1C(=O)NC(c2cccc([N+](=O)[O-])c2)C2=C1CCCC2=O (stereo not drawn)	24	7	-4	2
CC(C)c1onc(C(=O)NC2CCCCC2)c1[N+](=O)[O-]	0	8	18*	6
COCCn1cnnc1SCC(=O)Nc1cccc(S(=O)(=O)N2CCCCCC2)c1	28	-17	20*	-17
CN(CCCNC(=O)CSc1cc(=O)n(C)c2cc(Cl)ccc12)Cc1ccccc1	-6	16	21*	-4
CCN1/C(=C/c2ccc3cc(C)ccc3[n+]2CC)Sc2ccccc21	-14	x	44*	-405
CC(=O)c1ccc(NC(=O)C(Cc2ccccc2)n2cccc2)cc1 (stereo not drawn)	1	8	-9	5
SMILES	GASC-1 inh	VLA-4 inh	GPR7 antagonist	p-CIP stab down
COCCNC(=S)N1CCc2cc(OC)c(OC)cc2C1COc1ccc(C(C)C)cc1 (stereo not drawn)	-11	2	-3	-2
O=C(Nc1ccc(N2CCN(C(=O)c3ccccc3)CC2)c(Cl)c1)c1ccc(Br)o1	9	-51	6	-2
O=C1C=C(NCc2ccc3c(c2)OCO3)CC(c2ccccc2)C1 (stereo not drawn)	61*	6	-4	6
CCCC#CCN1CCN(C23CC4CC(CC(C4)C2)C3)CC1	-2	-4	-9	1
CC(=O)Nc1ccc(Sc2ncccc2C(=O)Nc2cc(Cl)cc(Cl)c2)cn1	2	3	-4	-8
COC(=O)c1ccc(N2C(=O)CC(N3CCN(c4ccccc4)CC3)C2=O)cc1 (stereo not drawn)	-1	-3	19*	x
Cc1ccnc(NC(=O)COc2ccc(Cl)cc2)n1	2	7	19*	-5
Nc1nc2n(n1)C(c1cccc(Cl)c1)CC(c1ccc(F)cc1)N2 (stereo not drawn)	-1	-13	19*	2
CCOc1cccc(-c2nc3cc(C)ccc3o2)c1	-14	9	-11	5
O=C(NCc1cccnc1)/C(=C\c1ccc(-c2ccc(Br)cc2)o1)S(=O)(=O)c1ccccc1	-4	37	23*	2
CC1CCN(S(=O)(=O)c2ccc3c(c2)NC(=O)CS3)CC1	11	-1	-2	2
